# Several values for one entry are separate records, joined by “and”; a condition that tells them apart may be missing. Equal entries are not always repeated. The panel holds about 83,000 compounds, 20% with a hit somewhere; the sample as a whole holds those more often.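 In brief: 96-well plates, 48 h treatment, single concentration, percent growth endpoint.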 Activity calls are given as the source filed them. Rule for the calls: active = growth percent below 10; inactive = the rest.
# Assays:
# Assay in all cases: NCI-60 one-dose screen, 48 h (100 = growth as untreated, 0 = no growth, -100 = all killed)
# Details in all cases: 10 µM unless noted
# HCT-15 colon = system: HCT-15 colon
# HT29 colon = system: HT29 colon
# SNB-75 CNS = system: SNB-75 CNS
# SNB-19 CNS = system: SNB-19 CNS
# U251 CNS = system: U251 CNS
# PC-3 prostate = system: PC-3 prostate
# SK-MEL-5 melanoma = system: SK-MEL-5 melanoma
# UACC-62 melanoma = system: UACC-62 melanoma
# SK-MEL-28 melanoma = system: SK-MEL-28 melanoma
# SK-MEL-2 melanoma = system: SK-MEL-2 melanoma
# EKVX NSCLC = system: EKVX NSCLC
# SN12C renal = system: SN12C renal
# UO-31 renal = system: UO-31 renal
# TK-10 renal = system: TK-10 renal
# ACHN renal = system: ACHN renal
# CAKI-1 renal = system: CAKI-1 renal
# A498 renal = system: A498 renal
# HL-60(TB) leukemia = system: HL-60(TB) leukemia
# CCRF-CEM leukemia = system: CCRF-CEM leukemia
# LOX IMVI melanoma = system: LOX IMVI melanoma
SMILES,growth (HCT-15 colon),growth (HT29 colon),growth (SNB-75 CNS),growth (SNB-19 CNS),growth (U251 CNS),growth (PC-3 prostate),growth (SK-MEL-5 melanoma),growth (UACC-62 melanoma),growth (SK-MEL-28 melanoma),growth (SK-MEL-2 melanoma),growth (EKVX NSCLC),growth (SN12C renal),growth (UO-31 renal),growth (TK-10 renal),growth (ACHN renal),growth (CAKI-1 renal),growth (A498 renal),growth (HL-60(TB) leukemia),growth (CCRF-CEM leukemia),growth (LOX IMVI melanoma)
O=C(NC1=NCC[Se]1)c1ccccc1O,82% (inactive),92.1% (inactive),67.3% (inactive),68.5% (inactive),44% (inactive),54.9% (inactive),80.9% (inactive),76.2% (inactive),61.3% (inactive),83% (inactive),73% (inactive),68.4% (inactive),17.8% (inactive),56.7% (inactive),79.8% (inactive),50.8% (inactive),88.5% (inactive),58.8% (inactive),21.8% (inactive),–
O=C(O)c1ccccc1N(CCO)CCCl,87% (inactive),115% (inactive),81.3% (inactive),98.8% (inactive),94.5% (inactive),87.6% (inactive),101% (inactive),94% (inactive),100% (inactive),116% (inactive),118% (inactive),98.3% (inactive),88.2% (inactive),117% (inactive),95% (inactive),112% (inactive),100% (inactive),53.8% (inactive),-3.53% (active),–
COc1ccc(N)cc1N,102% (inactive),113% (inactive),88.7% (inactive),101% (inactive),106% (inactive),88.2% (inactive),105% (inactive),105% (inactive),120% (inactive),–,107% (inactive),101% (inactive),70.8% (inactive),148% (inactive),101% (inactive),101% (inactive),122% (inactive),128% (inactive),111% (inactive),–
CCN(CC)CCn1c(=O)n(C)c2ccccc21,114% (inactive),112% (inactive),97% (inactive),113% (inactive),96.3% (inactive),96.8% (inactive),–,109% (inactive),114% (inactive),–,114% (inactive),108% (inactive),92.5% (inactive),111% (inactive),114% (inactive),102% (inactive),104% (inactive),107% (inactive),103% (inactive),98.4% (inactive)
CCC1(CCSC#N)C(=O)NC(=O)NC1=O,99.6% (inactive),100% (inactive),97.1% (inactive),101% (inactive),93.9% (inactive),–,100% (inactive),104% (inactive),110% (inactive),109% (inactive),93.2% (inactive),104% (inactive),87% (inactive),86.5% (inactive),106% (inactive),98.7% (inactive),90.9% (inactive),98.3% (inactive),103% (inactive),101% (inactive)
Cc1c2ccncc2c(C)c2c1[nH]c1ccccc12,-40.3% (active),2% (active),-89% (active),-84.8% (active),-82.2% (active),–,-97.7% (active),56.5% (inactive),-96.7% (active),-85.8% (active),-21.8% (active),-75.8% (active),-82.1% (active),-81.3% (active),-92.3% (active),-90.7% (active),-94.8% (active),-45.1% (active),–,-77.6% (active)
Cc1cc(N)ccc1N,105% (inactive),109% (inactive),92.3% (inactive),102% (inactive),93.2% (inactive),87.6% (inactive),97.2% (inactive),103% (inactive),107% (inactive),104% (inactive),–,95.7% (inactive),88.7% (inactive),–,97% (inactive),97.9% (inactive),79.2% (inactive),100% (inactive),69.3% (inactive),–
O=C1NC(=O)C(=C/C=C/c2ccccc2)C(=O)N1,8.86% (active),-71.6% (active),24.3% (inactive),53.8% (inactive),7.65% (active),27.7% (inactive),80.9% (inactive),-11.9% (active),-34.7% (active),74.2% (inactive),84.1% (inactive),-10.6% (active),-64.3% (active),14.8% (inactive),2.5% (active),-12.7% (active),106% (inactive),-5.93% (active),-7.03% (active),–
CCOP(=O)(OCC)C(=O)N(CC)CC,98.4% (inactive),114% (inactive),102% (inactive),103% (inactive),95% (inactive),–,94.4% (inactive),107% (inactive),115% (inactive),103% (inactive),–,103% (inactive),104% (inactive),–,–,103% (inactive),95.4% (inactive),91.8% (inactive),89.1% (inactive),104% (inactive)
CC(=O)Nc1nc2c(s1)C1=CC[C@H]3[C@@H]4CC[C@H](OC(C)=O)[C@@]4(C)CC[C@@H]3[C@@]1(C)CC2,40.3% (inactive),26.6% (inactive),0.377% (active),62% (inactive),43.9% (inactive),–,36.9% (inactive),49.5% (inactive),54.7% (inactive),50.3% (inactive),82.9% (inactive),69.7% (inactive),72.7% (inactive),–,67.7% (inactive),24.4% (inactive),62.1% (inactive),43.4% (inactive),57.7% (inactive),63.5% (inactive)
C[C@]12CC[C@H]3[C@@H](CC=C4c5nc(-c6ccc(Br)cc6)sc5CC[C@@]43C)[C@@H]1CC[C@@H]2O,89.1% (inactive),109% (inactive),78.4% (inactive),84.4% (inactive),63.4% (inactive),–,97.1% (inactive),84.4% (inactive),90.1% (inactive),101% (inactive),109% (inactive),91.4% (inactive),95.6% (inactive),110% (inactive),93.4% (inactive),85.4% (inactive),107% (inactive),94.3% (inactive),96.1% (inactive),90% (inactive)
COc1ccc2c(c1)c(-c1nc(-c3c[nH]c4ncccc34)cs1)cn2CCCCN1CCOCC1,-31.7% (active),-84.4% (active),40.1% (inactive),52.4% (inactive),4.84% (active),–,26% (inactive),20.4% (inactive),-90.3% (active),–,68.4% (inactive),61.9% (inactive),22.8% (inactive),64.4% (inactive),17.1% (inactive),37.5% (inactive),92.3% (inactive),7.66% (active),-8.39% (active),-34.7% (active)
CC[C@H](C)[C@H]1O[C@]2(C=C[C@@H]1C)C[C@@H]1C[C@@H](C/C=C(\C)[C@@H](O[C@H]3C[C@H](OC)[C@@H](O[C@H]4C[C@H](OC)[C@@H](NC)[C@H](C)O4)[C@H](C)O3)[C@@H](C)/C=C/C=C3\CO[C@@H]4[C@H](O)C(C)=C[C@@H](C(=O)O1)[C@]34O)O2,-70.2% (active),-64.3% (active),-72.7% (active),13.7% (inactive),-88.7% (active),–,-95.5% (active),-53.1% (active),-79.2% (active),-54.5% (active),-40.9% (active),-47.5% (active),-63.2% (active),-76% (active),-33.9% (active),18.7% (inactive),-7.23% (active),-59.8% (active),-43% (active),-92.3% (active)
[N-]=[N+]=CC(=O)CCC(=O)C=[N+]=[N-],111% (inactive),107% (inactive),96.6% (inactive),99.6% (inactive),100% (inactive),–,116% (inactive),96.5% (inactive),112% (inactive),113% (inactive),105% (inactive),107% (inactive),71.3% (inactive),–,95% (inactive),97.4% (inactive),110% (inactive),76.4% (inactive),–,94.9% (inactive)
CCCC[C@H]1C(=O)O[C@H](C)[C@H](NC(=O)c2cccc(NC=O)c2O)C(=O)O[C@@H](C)[C@@H]1OC(=O)CC(C)C,39.9% (inactive),49.5% (inactive),56.8% (inactive),44.4% (inactive),42.9% (inactive),–,-5.18% (active),34% (inactive),83.9% (inactive),93.4% (inactive),57.7% (inactive),59.6% (inactive),57.3% (inactive),49.8% (inactive),56.6% (inactive),34.5% (inactive),–,37% (inactive),28.7% (inactive),32.9% (inactive)
O=C(CCCN1CCC2(CC1)C(=O)NCN2c1ccccc1)c1ccc(F)cc1,100% (inactive) and 78.4% (inactive),60.8% (inactive) and 21.9% (inactive),109% (inactive) and 105% (inactive),98.1% (inactive) and 66.6% (inactive),98.6% (inactive) and 78.7% (inactive),–,56.9% (inactive) and -23.1% (active),102% (inactive) and 65% (inactive),114% (inactive) and 120% (inactive),–,57.6% (inactive) and 80.6% (inactive),99.6% (inactive) and 84.2% (inactive),77.1% (inactive) and 66% (inactive),115% (inactive) and 99.1% (inactive),20.3% (inactive),91.6% (inactive) and 15.5% (inactive),50.3% (inactive) and 30.6% (inactive),100% (inactive) and 114% (inactive),–,103% (inactive) and 67.8% (inactive)

# — PubChem BioAssay (NCI)
